The panel holds about 79,000 compounds, 15% with a hit somewhere; the sample as a whole holds those more often. Calls of active or inactive are those of the source. Cut-off read from the data, not from the text of the source: active = growth inhibition above about 70%; inactive = the rest.
Key:
[1] = NCI Yeast Anticancer Drug Screen. Data for the rad52 strain (AID 147);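 note: 0% = growth of vehicle-treated control cultures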; conditions: S. cerevisiae rad52 mutant growth inhibition, active compounds read high
In short: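 Yeast strain carrying a DNA damage repair alteration was exposed to test compounds. Growth inhibition was measured relative to vehicle-treated controls.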

[2] = NCI Yeast Anticancer Drug Screen. Data for the wt1 strain (AID 149);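 note: 0% = growth of vehicle-treated wt1 cultures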; conditions: S. cerevisiae wt1 strain (SPY 50644) growth inhibition, active compounds read high
In short: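 Yeast wt1 strain exposed to compounds; growth inhibition measured relative to vehicle-treated controls.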

[3] = NCI Yeast Anticancer Drug Screen. Data for the rad50EPP+ strain (AID 151);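 note: 0% = growth of vehicle-treated control cultures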; conditions: S. cerevisiae rad50 mutant strain, active compounds read high
In short: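 Yeast strain carrying rad50 alteration (rad50EPP+) exposed to compounds; growth inhibition measured relative to vehicle-treated controls.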

[4] = NCI Yeast Anticancer Drug Screen. Data for the mgt1 strain (AID 153); conditions: S. cerevisiae mgt1 mutant growth inhibition, active compounds read high
In short: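 Yeast mgt1 strain (DNA repair/cell-cycle alteration panel) exposed to compounds; growth inhibition measured relative to vehicle-treated controls.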

[5] = NCI Yeast Anticancer Drug Screen. Data for the rad50 strain (AID 155);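 note: 0% = growth of vehicle-only cultures of the same strain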; conditions: S. cerevisiae rad50 strain growth inhibition, active compounds read high
In short: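 Yeast carrying a defined DNA repair defect were exposed to test compounds, and growth was compared with vehicle-treated controls to give percent inhibition.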

[6] = NCI Yeast Anticancer Drug Screen. Data for the mec2-1 strain (AID 157); conditions: S. cerevisiae mec2-1 strain, active compounds read high
In short: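 mec2-1 yeast strain, carrying an alteration in DNA damage repair or cell cycle control, was exposed to compounds; growth inhibition was measured relative to vehicle-treated controls.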

[7] = NCI Yeast Anticancer Drug Screen. Data for the rad14 strain (AID 159);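 note: 0% = growth of vehicle-treated control cultures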; conditions: S. cerevisiae rad14 strain growth inhibition, active compounds read high
In short: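 Yeast cells carrying a defined DNA-repair defect were exposed to compounds, and growth inhibition was calculated relative to vehicle-treated control cultures.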

[8] = NCI Yeast Anticancer Drug Screen. Data for the sgs1 mgt1 strain (AID 161);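 note: 0% = growth of cultures given vehicle only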; conditions: S. cerevisiae sgs1 mgt1 strain, active compounds read high
In short: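 Percent growth inhibition was derived by comparing compound-exposed mutant yeast with vehicle-exposed cultures. The strain carries alterations in DNA damage repair.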

[9] = NCI Yeast Anticancer Drug Screen. Data for the cln2 rad14 strain (AID 165);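 note: 0% = growth equal to vehicle treated cultures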; conditions: S. cerevisiae cln2 rad14 strain, active compounds read high
In short: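 Yeast carrying cln2 and rad14 alterations (cell cycle control and DNA damage repair) were exposed to compounds. Growth inhibition was measured against vehicle-treated controls.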

[10] = NCI Yeast Anticancer Drug Screen. Data for the bub3 strain (AID 167); conditions: S. cerevisiae bub3 mutant strain, active compounds read high
In short: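 Compounds were applied to a genetically altered yeast strain carrying a cell-cycle control defect. Growth inhibition was scored against vehicle-treated controls.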

[11] = NCI Yeast Anticancer Drug Screen. Data for the wt2 strain (AID 169);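 note: 0% = growth of vehicle-treated yeast cultures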; conditions: S. cerevisiae wt2 strain growth inhibition, active compounds read high
In short: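 Yeast cells were exposed to test compounds, and growth inhibition was measured relative to vehicle-treated controls.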

[12] = NCI Yeast Anticancer Drug Screen. Data for the mlh1 strain (AID 171);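 note: 0% = growth of vehicle-treated control cultures of the same strain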; conditions: S. cerevisiae mlh1 strain growth inhibition, active compounds read high
In short: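 Yeast carrying a defined genetic alteration in DNA damage repair or cell cycle control were exposed to test compounds. Growth inhibition was measured relative to vehicle-treated controls.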

[13] = NCI Yeast Anticancer Drug Screen. Data for the sgs1 strain (AID 173);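 note: 0% = growth of vehicle-only control cultures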; conditions: S. cerevisiae sgs1 mutant, active compounds read high
In short: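 Yeast mutant strains carrying defined defects in DNA damage repair or cell cycle control were exposed to test compounds. Growth inhibition was scored against vehicle-treated controls.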

[14] = NCI Yeast Anticancer Drug Screen. Data for the mlh1 rad18 strain (AID 175); conditions: S. cerevisiae mlh1 rad18 strain growth inhibition, active compounds read high
In short: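 Growth inhibition of the yeast strain was measured after compound exposure and expressed relative to vehicle-treated controls. The strain carries defined defects in DNA damage repair.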

[15] = NCI Yeast Anticancer Drug Screen. Data for the rad18 strain (AID 177); conditions: S. cerevisiae rad18 mutant growth inhibition, active compounds read high
In short: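 Yeast carrying a defined DNA damage repair alteration were exposed to compounds. Growth inhibition was expressed relative to vehicle-treated controls.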

[16] = at 5.0 µM (retest, dose inferred, filed as 0.5)
[17] = at 50.0 µM (retest, dose inferred, filed as 5.0)

Measured: growth inhibition

O=C1NC(=O)c2ccc([N+](=O)[O-])c3cccc1c23
inactive: [1]; at 1.2 µM 11% | [1]; at 3.7 µM 27% | [1]; at 11.0 µM 36% | [1]; at 33.0 µM 56% | [2]; at 1.2 µM -12% | [2]; at 3.7 µM 32% | [2]; at 11.0 µM 25% | [2]; at 33.0 µM 24% | [2]; at 100.0 µM 36% | [3]; at 1.2 µM 45% | [3]; at 3.7 µM 51% | [3]; at 11.0 µM 65% | [4]; at 1.2 µM 11% | [4]; at 3.7 µM 18% | [4]; at 11.0 µM 20% | [4]; at 33.0 µM 30% | [4]; at 100.0 µM 49% | [5]; at 1.2 µM 7% | [5]; at 3.7 µM 13% | [5]; [16] -15% | [5]; at 11.0 µM 20% | [5]; at 33.0 µM 47% | [5]; [17] 55% | [5]; at 50.0 µM 64.5% | [5]; at 100.0 µM 65% | [6]; at 1.2 µM 11% | [6]; at 3.7 µM 20% | [6]; [16] -36% | [6]; at 11.0 µM 20% | [6]; at 33.0 µM 35% | [6]; [17] 23% | [6]; at 50.0 µM 33.5% | [7]; at 1.2 µM -2% | [7]; at 3.7 µM 5% | [7]; at 11.0 µM 21% | [7]; at 33.0 µM 55% | [8]; [16] -8% | [8]; [17] 23% | [8]; at 50.0 µM 68.8% | [9]; [16] 24% | [9]; [17] 68% | [10]; at 1.2 µM 28% | [10]; at 3.7 µM 43% | [10]; [16] 2% | [10]; at 11.0 µM 39% | [10]; at 33.0 µM 55% | [10]; at 50.0 µM 51.9% | [10]; at 100.0 µM 67% | [11]; at 1.2 µM 21% | [11]; at 3.7 µM 12% | [11]; at 11.0 µM 29% | [11]; at 33.0 µM 43% | [11]; at 100.0 µM 62% | [12]; at 1.2 µM 32% | [12]; at 3.7 µM 28% | [12]; at 11.0 µM 41% | [12]; at 33.0 µM 65% | [13]; at 1.2 µM 41% | [13]; at 3.7 µM 51% | [13]; at 11.0 µM 66% | [14]; [16] 51% | [14]; at 50.0 µM 37.5% | [15]; at 1.2 µM 48%
active: [1]; at 100.0 µM 73% | [3]; at 33.0 µM 78% | [3]; at 100.0 µM 81% | [6]; at 100.0 µM 72% | [7]; at 100.0 µM 79% | [9]; at 50.0 µM 72.2% | [10]; [17] 79% | [12]; at 100.0 µM 75% | [13]; at 33.0 µM 78% | [13]; at 100.0 µM 74% | [14]; [17] 87% | [15]; at 3.7 µM 72% | [15]; at 11.0 µM 86% | [15]; at 33.0 µM 93% | [15]; at 100.0 µM 92%
